# Reference: the supplement of paper PMC3334620
# In all, about 33,000 sequences were measured (“E-score (-0.5 to 0.5)”: median about -0.015, highest 2% from about 0.3 on). The sample holds the highest values, similar sequences and a random draw of the others, so the mix is not that of the screen.
# Target: T1, Abf1 (UniProt P14164)
# T1 sequence: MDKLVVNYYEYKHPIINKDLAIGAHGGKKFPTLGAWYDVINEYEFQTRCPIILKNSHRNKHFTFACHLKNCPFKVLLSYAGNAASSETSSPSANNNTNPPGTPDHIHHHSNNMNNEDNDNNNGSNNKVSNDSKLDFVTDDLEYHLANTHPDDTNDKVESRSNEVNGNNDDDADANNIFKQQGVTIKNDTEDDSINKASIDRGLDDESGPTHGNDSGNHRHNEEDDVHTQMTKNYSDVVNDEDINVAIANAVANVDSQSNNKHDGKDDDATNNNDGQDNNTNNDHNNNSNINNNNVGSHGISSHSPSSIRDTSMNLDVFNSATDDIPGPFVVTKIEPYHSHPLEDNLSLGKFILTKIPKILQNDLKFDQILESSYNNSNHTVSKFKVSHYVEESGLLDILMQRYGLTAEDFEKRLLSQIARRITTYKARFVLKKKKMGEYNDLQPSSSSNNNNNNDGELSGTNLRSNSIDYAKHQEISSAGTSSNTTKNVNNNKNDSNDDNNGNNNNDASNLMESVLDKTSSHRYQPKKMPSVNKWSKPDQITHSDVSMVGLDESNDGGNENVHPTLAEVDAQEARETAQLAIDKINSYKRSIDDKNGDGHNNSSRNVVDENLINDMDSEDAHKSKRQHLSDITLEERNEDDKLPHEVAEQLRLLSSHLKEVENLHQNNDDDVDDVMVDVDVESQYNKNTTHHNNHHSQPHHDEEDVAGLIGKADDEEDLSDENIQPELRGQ
# Assay: PBM E-score (8-mer binding enrichment) (E-score (-0.5 to 0.5)); higher = stronger / more preferred TF binding
# Conditions: protein concentration: 200 nM; construct: GST-full length
# Summary of the method: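 E-scores (a modified Wilcoxon-Mann-Whitney statistic) were assigned by the Universal PBM Analysis Suite to every ungapped eight-base word pooled with its reverse complement. The input came from universal all-10-mer Agilent arrays made double-stranded by primer extension and probed with GST-tagged yeast transcription factors at about 100-200 nM. Fluorescent anti-GST detected bound protein, and masliner normalised the scans.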
row,Sequence,PBM E-score
1,AGATGCAT,-0.058
2,CGATAATA,0.326
3,ACCGTATG,0.27
4,TCACACGA,0.297
5,AAAACGAA,0.167
6,CCCGCTAG,-0.157
7,AGGACGAC,0.12
8,AATTTGAC,0.183
9,ACTCGAGA,-0.0317
10,AACAGCAC,-0.13
11,ACTGAAAT,-0.0641
12,CGACGATA,0.373
13,ACCCAGAA,-0.0336
14,CGGTCGCC,-0.00137
15,CAAGGAGC,-0.363
16,ATAATCAA,0.0595
17,AATACTAT,-0.00924
18,ATCGTAAA,0.234
19,CCGTAGAG,0.102
20,ATATCGCC,0.269
21,TAGGTCAA,0.0576
22,CCCGTACC,0.182
23,CACTGCAA,0.0215
24,AGTAGAAA,0.168
25,CCTCGTGC,0.00335

row,Sequence,PBM E-score
1,TACGAATA,0.25
2,CAACGTAA,-0.0145
3,CGTAGGAG,0.134
4,AATACGAC,0.278
5,TACGACGA,0.329
6,GTTAGCAA,0.104
7,ATCATCGG,0.116
8,GTTCTTAA,0.124
9,AGTGACGA,0.422
10,GGGGGCCA,-0.462
11,AGACGACC,0.0722
12,AAAATGAA,0.056
13,ATTATACA,0.0365
14,GACATTAA,0.227
15,CGACATTA,0.317
16,CATGACAG,0.0583
17,ATAAGTGG,0.126
18,TGGTACCA,-0.123
19,CGAGGGAC,-0.189
20,ACGAATGC,0.185
21,GTATAAAA,0.356
22,CTCACTCC,-0.0715
23,AGCAGATG,-0.0843
24,AACATCAG,0.0871
25,GCTATCAC,0.211

row,Sequence,PBM E-score
1,ACGTCAAT,0.116
2,GGAGGAAA,-0.252
3,ACTTCGCA,0.0373
4,ATAGATCA,0.267
5,ACGAACCC,0.0128
6,AATCGAAA,0.126
7,CGGTGATA,0.334
8,ATTATGCA,-0.114
9,CCAGTCTA,-0.227
10,CCACTCTC,-0.22
11,ATCACTAG,0.357
12,CTTGTGGA,-0.249
13,AAGATGAC,0.313
14,CATACGAA,0.267
15,ACTTGAAT,0.0842
16,AATGACCT,0.223
17,AACCAGCC,-0.0913
18,AAGGACCG,-0.16
19,GGTACAGA,0.00644
20,CTATCAAA,0.121
21,GATTGAGA,0.21
22,CTTTGCAC,0.209
23,AATCACGA,0.309
24,GGTACGAC,0.185
25,CAATCGTG,0.122

row,Sequence,PBM E-score
1,CATGACGA,0.374
2,ATAACGGG,0.0588
3,AACGATAA,0.294
4,AATAGTGG,0.0153
5,AACGGTGA,0.135
6,AAAATGAG,0.0916
7,CGGCCTAA,-0.0583
8,CCTACGTA,-0.0223
9,ACTTCAAG,0.0326
10,CTACGGAA,0.139
11,AGCGAGAA,-0.0126
12,ACGAAGAC,0.308
13,GTGATAAC,0.371
14,CCGTCGCA,0.282
15,ACGACCAG,0.301
16,AAACCGTA,0.221
17,GGTTATCA,0.272
18,CCGCATTC,0.00443
19,GGCGTATA,-0.0363
20,ACATCACT,0.415
21,AAATATGT,0.334
22,CTACATAA,-0.118
23,AACAAATT,0.201
24,CCGCGAGA,-0.0337
25,CCGAACCA,-0.231

row,Sequence,PBM E-score
1,ACGATATA,0.289
2,CAGATCAC,0.284
3,ATCACTTG,0.355
4,ACTATGGA,-0.013
5,GCAAAAAC,0.0419
6,ATGATCAT,0.387
7,ATCACGCG,0.373
8,ATACAGTG,0.011
9,CATAAACG,0.22
10,CATGATGA,0.365
11,CTTGTTAA,-0.072
12,TAATCGGA,0.0729
13,ACGATGAT,0.322
14,CTAAATCC,0.0568
15,CGCACGAA,0.321
16,ATCGTCAC,0.389
17,GACGACCA,0.286
18,AAGGTTCT,-0.189
19,AAAGTGAA,-0.0183
20,CTTACGAA,0.216
21,CTCGTTTC,0.129
22,ACGAAGAT,0.284
23,GGGATCAC,-0.0214
24,ACGTTCAA,0.155
25,ATATCGTA,0.203

row,Sequence,PBM E-score
1,CACACGGA,0.0992
2,CCGAGGTC,-0.0891
3,AAATGATC,0.228
4,ATTAAGCC,0.0493
5,GAAACCAC,-0.124
6,GCGGACGA,0.276
7,CGTCACTA,0.374
8,ATACCGAA,0.189
9,ATCGTCGC,0.362
10,AGACAAGC,-0.0992
11,ACGTGTAA,0.235
12,GTTCTGTA,-0.0186
13,AGATGATA,0.364
14,ATTAGCGA,0.136
15,GTTAACGA,0.252
16,GTCGCGAA,0.188
17,CGACGTAA,0.123
18,CCGATACG,0.121
19,CACAACCC,-0.194
20,ATTCGTAG,0.191
21,AGTAGTTG,0.067
22,CACCGTAG,0.0588
23,ACACGATC,0.25
24,ATTATACG,0.331
25,AATTTACG,0.0813

row,Sequence,PBM E-score
1,CGACACGA,0.298
2,GGAGATAA,0.0908
3,TGCGTACA,0.0613
4,TGTACTAA,0.0702
5,AAATCATC,0.278
6,CAGCCGTA,0.192
7,CTTGATCA,0.183
8,GATAGCCA,-0.0722
9,ATTGTGGG,-0.127
10,ACCGCTGC,-0.252
11,AACCGGTT,0.0655
12,AGCGGACT,-0.23
13,GAACGATA,0.301
14,CAGTGATA,0.377
15,AGGGCTTC,0.0312
16,CGTAATAG,0.112
17,AGCGGTAC,-0.161
18,ACACTCGA,-0.0221
19,ATCATTAG,0.279
20,AAACACCC,-0.0385
21,AGTATAAC,0.194
22,ACGATGAC,0.264
